Bioassay records deposited in PubChem by National Center for Advancing Translational Sciences (NCATS).
TDP1 cell noCPT: qHTS for Inhibitors of human tyrosyl-DNA phosphodiesterase 1 (TDP1): qHTS in cells in absence of CPT. DT40 Tdp1-/- hTDP1 cells, no CPT, ATP luminescence, 48 h. Potency, µM (top dose mostly 46.2 µM), inactives show top-dose activity change, negative = growth inhibition, actives largely listed as inhibitors. 15% of 420,000 active. AID 686978, 2013; also: potency is read from the fitted curve at half-maximal effect; % is scaled to controls: 0 for no effect and ±100 for the full control effect; nearly all actives have a fitted effect of over 55% in size
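DT40 Tdp1-/-;hTDP1 cells, no CPT (DMSO vehicle only), 400 cells/well; compounds pin-transferred; ≥48 hr, 37 °C; CellTiter-Glo 30 min RT dark, luminescence read.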
TDP1 block: inhibitors of human tyrosyl-DNA phosphodiesterase TDP1. Q9NUW8. recombinant TDP1, AlphaScreen DNA substrate cleavage. Potency, µM (series often up to 130 µM), inactives show at the top dose activity change, negative = inhibition, most hits filed as inhibitors. 0.28% of 350,000 active. AID 485290; also: potency is read from the fitted curve at half-maximal effect; % is scaled to controls: 0 for no effect and ±100 for the full control effect; nearly all actives have a fitted effect of over 40% in size
Target sequence (Q9NUW8 whole entry, looked up): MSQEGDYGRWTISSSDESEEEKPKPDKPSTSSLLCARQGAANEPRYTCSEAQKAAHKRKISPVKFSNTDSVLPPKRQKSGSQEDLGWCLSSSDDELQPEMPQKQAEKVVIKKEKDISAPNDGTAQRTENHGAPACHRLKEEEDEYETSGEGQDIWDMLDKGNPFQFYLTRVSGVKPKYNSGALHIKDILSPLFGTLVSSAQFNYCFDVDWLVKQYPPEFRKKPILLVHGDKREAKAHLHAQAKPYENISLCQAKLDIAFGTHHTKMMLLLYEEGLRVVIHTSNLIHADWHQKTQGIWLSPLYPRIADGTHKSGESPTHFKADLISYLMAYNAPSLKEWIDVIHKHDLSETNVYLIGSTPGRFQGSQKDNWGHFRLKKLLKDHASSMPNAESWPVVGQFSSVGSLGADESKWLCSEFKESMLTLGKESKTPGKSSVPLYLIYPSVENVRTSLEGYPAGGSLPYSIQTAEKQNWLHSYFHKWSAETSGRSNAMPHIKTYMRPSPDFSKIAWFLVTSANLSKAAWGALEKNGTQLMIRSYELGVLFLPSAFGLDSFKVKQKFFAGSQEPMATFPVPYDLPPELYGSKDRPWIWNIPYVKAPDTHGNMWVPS
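Enzyme-compound mixtures sat 15 min at room temperature, followed by a 5 min reaction with 15 nM final substrate and 10 min with AlphaScreen beads. Recombinant human Tdp1 was used at 1 nM final.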
IL-1B inflam inh: inflammasome signaling inhibition, IL-1 beta readout; THP-1 LPS/ATP IL-1B secretion, AlphaLISA, 16 h; active compounds read low; activity change, % at 57.5 µM; 4.7% of 360,000 active; in the data active = activity change below about -50%; inconclusive = mostly about -30% to -49%; also: % is scaled to controls: 0 for no effect and ±100 for the full control effect
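THP-1 cells pretreated 1 hr with compounds (up to 57.5 uM final), then stimulated with LPS (250 ng/mL final) plus ATP (1.25 mM final); secreted IL-1B measured by AlphaLISA after 16 hr, decreased signal indicating inhibition.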
TGFb inhibitor: inhibitors of TGF-b signaling; HepG2 CAGA-GFP TGF-b/SMAD3 reporter, GFP fluorescence, 18 h; TGF-beta stimulated, 500 pg/mL final; Potency, µM (doses to about 46.1 µM), for the others: at the highest dose activity, negative = inhibition, most hits filed as inhibitors; 1.2% of 410,000 active; AID 588855; also: potency is read from the fitted curve at half-maximal effect; % is scaled to controls: 0 for no effect and ±100 for the full control effect; nearly all actives have a fitted effect of over 65% in size
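GFP signal (ex488/em500-530) from TGF-beta-stimulated HEPG2 CAGA-GFP cells, 500 pg/mL final, 18 h at 37 degrees C in DMEM plus 1% FBS, normalized to unstimulated and DMSO-stimulated controls.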
DT40 TDP1 CPT: DT40-hTDP1 cell growth loss with CPT | 12% of 420,000 active | chicken DT40 Tdp1-/-;hTDP1 cells + 20 nM CPT, ATP luminescence, 48 h | AID 686979 | Potency, µM (series often up to 46.2 µM), without a hit: at the highest dose activity change, negative = growth inhibition, usual class: inhibitors; also: potency is read from the fitted curve at half-maximal effect; % is scaled to controls: 0 for no effect and ±100 for the full control effect; nearly all actives have a fitted effect of over 55% in size
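Chicken DT40 Tdp1-/- cells stably complemented with human TDP1 were seeded at 400 cells/well in medium containing 20 nM camptothecin, exposed to pin-transferred compounds, and grown at 37 °C for at least 48 hr. Viability was read as ATP luminescence.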
HepG2 viability: counter-screen for TGF-b inhibitors: cytotoxicity in HepG2 cells. HepG2 CAGA-GFP viability, ATP luminescence, 18 h. 0.76% of 410,000 active. Potency, µM (doses to about 46.1 µM), without a hit: at the highest dose activity change, negative = cytotoxicity, hits mostly cytotoxic. AID 588856; also: potency is read from the fitted curve at half-maximal effect
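HepG2 CAGA-GFP cells (1000/well, DMEM with 1% FBS) received compound, then TGF-beta at 500 pg/mL final, and were incubated 18 hours at 37 degrees C. Viability was read by CellTiter-Glo luminescence. Media-only wells were set as complete cell-killing and DMSO as no toxicity.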
* hit, by the source's call; [ ] = dose if it differs, or a comment. Rows were chosen to be rich in hits. Some 19% of all compounds tested hit in one or more screens of this group. Unless noted, calls follow the shape of the dose curve; as a rule, active = well fitted curve in the direction sought with a large enough effect; inconclusive = small, poorly fitted or top-dose-only effect, or another doubt; inactive = no such curve, though single readings can be large; an effect the other way counts as inactive or inconclusive.

How did COc1ccc(-c2nn(-c3ccccc3)cc2/C=N/NC(=O)c2ccc3c(c2)OCO3)cc1 do in these assays?
TDP1 block: 0.5%

How did COc1ccccc1CC(=O)NNC(=O)CN(C)S(=O)(=O)c1ccc(Cl)cc1 do in these assays?
TDP1 cell noCPT: -22.5%; TDP1 block: -7.8%; IL-1B inflam inh: 14.5; TGFb inhibitor: -4.7%; DT40 TDP1 CPT: -9.4%; HepG2 viability: 4.8%

Results for COc1ccc([C@H]2CC(=O)C=C(c3ccc(C)cc3)C2)cc1OC ?
TDP1 cell noCPT: inconclusive; TDP1 block: 2.2%; IL-1B inflam inh: -12.6; TGFb inhibitor: -12.1%; DT40 TDP1 CPT: 18.4µM*; HepG2 viability: -13.3%

How did Cc1noc(C)c1COc1ccccc1C(=O)N1CCN(c2cccc(C(F)(F)F)c2)CC1 do in these assays?
TDP1 cell noCPT: 4.61µM*; TDP1 block: 3.0%; IL-1B inflam inh: -10.2; TGFb inhibitor: -27.4%; DT40 TDP1 CPT: 5.17µM*; HepG2 viability: -20.9%

What do the screens show for `COc1cc(CNC(=O)c2ccccc2NC(=O)C2=C(C)OCCS2)cc(OC)c1OC`?
TDP1 cell noCPT: -23.6%; TDP1 block: 3.2%; IL-1B inflam inh: -3.9; TGFb inhibitor: -1.2%; DT40 TDP1 CPT: 1.1%; HepG2 viability: -0.4%

Results for Cc1ccc2c(=O)cc(C(=O)Nc3ccc(S(=O)(=O)N4CCCCC4C)cc3)oc2c1C (centres undefined) ?
TDP1 cell noCPT: -21.0%; TDP1 block: 2.5%; TGFb inhibitor: -20.0%; DT40 TDP1 CPT: -8.7%; HepG2 viability: -6.7%

Results for COc1ccc(OC)c(C(=O)COC(=O)COc2ccccc2)c1 ?
TDP1 cell noCPT: 5.8µM*; TDP1 block: 1.0%; IL-1B inflam inh: inconclusive; TGFb inhibitor: inconclusive; DT40 TDP1 CPT: 14.6µM*; HepG2 viability: -1.7%

How did COc1cccc(C(=O)N(Cc2nc(-c3cccc(C)c3)no2)C(C)C)c1OC do in these assays?
TDP1 cell noCPT: 18.4µM*; TDP1 block: 2.2%; IL-1B inflam inh: 25.9; TGFb inhibitor: -2.3%; DT40 TDP1 CPT: inconclusive; HepG2 viability: -3.5%

Results for CC1N=C2c3ccccc3N=C(SCC(=O)NCCc3ccccc3)N2C1=O (centres undefined) ?
TDP1 cell noCPT: -19.7%; TDP1 block: 6.2%; TGFb inhibitor: 4.0%; DT40 TDP1 CPT: -14.4%; HepG2 viability: -3.6%

What do the screens show for `CCOc1ccc(C(=O)NCCS(=O)(=O)N2CCN(c3ccccc3F)CC2)cc1OCC`?
TDP1 cell noCPT: inconclusive; TDP1 block: 1.8%; TGFb inhibitor: 2.8%; DT40 TDP1 CPT: -3.0%; HepG2 viability: -11.8%

How did COc1ccccc1N1CCN(C(=O)C(=O)c2cn(CC(=O)N3CCOCC3)c3ccccc23)CC1 do in these assays?
TDP1 cell noCPT: 25.2%; TDP1 block: 1.9%; IL-1B inflam inh: 0.7; TGFb inhibitor: -6.2%; DT40 TDP1 CPT: -1.3%; HepG2 viability: -9.1%

How did CCC(C)(C)C1CCc2[nH]nc(C(=O)NCc3ccc(OC)cc3)c2C1 (centres undefined) do in these assays?
TDP1 cell noCPT: 14.6µM*; TDP1 block: 0.7%; IL-1B inflam inh: 0.0; TGFb inhibitor: inconclusive; DT40 TDP1 CPT: 23.1µM*; HepG2 viability: -20.0%

What do the screens show for `COC(=O)c1ccc2nc(-c3ccccc3)c(Cc3cccc(F)c3)n2c1`?
TDP1 cell noCPT: inconclusive; IL-1B inflam inh: 17.9; DT40 TDP1 CPT: inconclusive

Results for Cc1ccc(OCCn2cc(C(=O)O)c3ccccc32)cc1 ?
TDP1 cell noCPT: -4.0%; TDP1 block: 0.0%; IL-1B inflam inh: -7.0; TGFb inhibitor: 6.8%; DT40 TDP1 CPT: 5.2%; HepG2 viability: -10.0%

How did O=Cc1cn(CC(O)Cn2cc(C=O)c3ccccc32)c2ccccc12 do in these assays?
TDP1 cell noCPT: 4.0%; IL-1B inflam inh: 28.7; TGFb inhibitor: 11.1%; DT40 TDP1 CPT: 0.6%; HepG2 viability: 28.3%

Results for N#Cc1nc(N2CCCCC2)nc(N2CCCCC2)n1 ?
TDP1 cell noCPT: 12.6µM*; TDP1 block: -11.4%; TGFb inhibitor: -0.3%; DT40 TDP1 CPT: inconclusive; HepG2 viability: 3.7%

How did Clc1ccc(Cl)c(OCCCCN2CCCCC2)c1 do in these assays?
TDP1 cell noCPT: inconclusive; IL-1B inflam inh: 0.0; TGFb inhibitor: -5.5%; DT40 TDP1 CPT: 18.4µM*; HepG2 viability: -15.8%

Results for c1cncc(-c2cc(-n3ccnc3)ncn2)c1 ?
TDP1 cell noCPT: -14.0%; DT40 TDP1 CPT: inconclusive

Results for COc1ccc(Nc2ncc3c(n2)CC(c2ccc(C)cc2)CC3=O)cc1 (centres undefined) ?
TDP1 cell noCPT: 8.2µM*; TDP1 block: 3.8%; IL-1B inflam inh: -3.3; TGFb inhibitor: 13.5%; DT40 TDP1 CPT: inconclusive; HepG2 viability: -4.3%

What do the screens show for `CCOc1ccccc1NC(=O)CN1CCCCCC1`?
TDP1 cell noCPT: inconclusive; TDP1 block: 14.1µM*; IL-1B inflam inh: 15.5; TGFb inhibitor: 0.0%; DT40 TDP1 CPT: inconclusive; HepG2 viability: 6.5%

Results for COc1ccc(N(Cc2cccs2)C(=O)c2ccc(C(C)(C)C)cc2)cc1 ?
TDP1 cell noCPT: inconclusive; TDP1 block: -4.7%; TGFb inhibitor: inconclusive; DT40 TDP1 CPT: inconclusive; HepG2 viability: -28.0%

Results for COC(=O)C1=C(C)N(C)C(C)=C(C(=O)OC)C1c1ccc(Cl)cc1 ?
TDP1 cell noCPT: inconclusive; TDP1 block: 0.0%; IL-1B inflam inh: 2.3; TGFb inhibitor: inconclusive; DT40 TDP1 CPT: -23.5%; HepG2 viability: -0.7%

How did CCc1ccc(NC(=O)CSc2nc3ccccc3nc2N2CCCCC2)cc1 do in these assays?
TDP1 cell noCPT: 10.3µM*; IL-1B inflam inh: 31.9; TGFb inhibitor: -0.7%; DT40 TDP1 CPT: inconclusive; HepG2 viability: -5.7%

How did CCCCN(CCCC)Cc1cc(=O)oc2ccc3ccccc3c12 do in these assays?
TDP1 cell noCPT: 16.4µM*; IL-1B inflam inh: 14.7; TGFb inhibitor: inconclusive; DT40 TDP1 CPT: inconclusive; HepG2 viability: -48.9%
